In the supplement of paper PMC11732987, “Enantioselective OTUD7B fragment discovery through chemoproteomics screening and high-throughput optimisation” (Communications Chemistry, 2025):

Tests used:
Experiment in all cases: log2 ratio of Biotin-Ahx-Ub-VS probe labelling (fragment/DMSO); higher = less target engagement (more negative = stronger competition), active = hit call of the paper (q ≤ 0.05, log2 ratio ≤ -1)
Details in all cases: compound concentration: 200 uM; treatment time: 3 h
USP42 = target: T1, USP42 (UniProt Q9H9J4)
T1 sequence (whole entry): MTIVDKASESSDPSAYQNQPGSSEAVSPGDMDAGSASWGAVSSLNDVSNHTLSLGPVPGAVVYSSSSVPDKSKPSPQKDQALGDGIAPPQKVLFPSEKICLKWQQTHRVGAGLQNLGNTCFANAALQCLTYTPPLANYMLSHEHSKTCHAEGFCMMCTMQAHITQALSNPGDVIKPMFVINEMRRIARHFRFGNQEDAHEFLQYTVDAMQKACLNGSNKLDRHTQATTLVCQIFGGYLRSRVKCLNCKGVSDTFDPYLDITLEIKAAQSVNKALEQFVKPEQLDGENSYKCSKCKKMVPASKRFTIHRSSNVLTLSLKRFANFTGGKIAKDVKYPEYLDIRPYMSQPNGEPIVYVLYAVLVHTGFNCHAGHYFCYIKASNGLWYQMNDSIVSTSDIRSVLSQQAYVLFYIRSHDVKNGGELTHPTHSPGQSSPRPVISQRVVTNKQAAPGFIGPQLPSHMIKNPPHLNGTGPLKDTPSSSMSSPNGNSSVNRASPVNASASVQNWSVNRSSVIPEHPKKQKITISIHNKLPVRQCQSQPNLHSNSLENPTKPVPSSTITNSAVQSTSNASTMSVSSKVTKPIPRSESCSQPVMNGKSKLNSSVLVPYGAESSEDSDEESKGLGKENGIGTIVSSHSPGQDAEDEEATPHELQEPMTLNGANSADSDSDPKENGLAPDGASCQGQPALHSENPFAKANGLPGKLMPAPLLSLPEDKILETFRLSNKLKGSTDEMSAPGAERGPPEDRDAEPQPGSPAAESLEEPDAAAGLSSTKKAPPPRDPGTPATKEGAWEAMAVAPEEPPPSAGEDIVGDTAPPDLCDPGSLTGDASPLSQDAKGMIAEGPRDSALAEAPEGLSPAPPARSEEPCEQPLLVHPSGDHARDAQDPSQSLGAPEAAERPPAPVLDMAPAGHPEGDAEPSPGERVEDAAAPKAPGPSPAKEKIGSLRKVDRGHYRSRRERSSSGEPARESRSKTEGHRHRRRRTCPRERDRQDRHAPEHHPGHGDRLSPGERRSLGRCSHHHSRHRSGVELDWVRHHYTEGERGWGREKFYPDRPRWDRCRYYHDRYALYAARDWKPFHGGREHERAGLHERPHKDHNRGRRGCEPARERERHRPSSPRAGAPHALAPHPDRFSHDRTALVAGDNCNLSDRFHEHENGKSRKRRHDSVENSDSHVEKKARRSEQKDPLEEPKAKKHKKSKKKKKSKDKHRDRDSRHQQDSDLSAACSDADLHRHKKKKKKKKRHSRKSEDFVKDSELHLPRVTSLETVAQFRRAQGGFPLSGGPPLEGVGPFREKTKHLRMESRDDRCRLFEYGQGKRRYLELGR
Summary of the method: (§1)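 Labelled DUBs from HEK293T lysate were NeutrAvidin-enriched, digested with LysC and trypsin, and run by diaPASEF LC-MS/MS. Before that, each 495 µg sample in Tris/CHAPS/IGEPAL buffer with protease inhibitors was treated in triplicate with fragment at 200 µM or vehicle for 3 h, then with Biotin-Ahx-Ub-VS at 0.5 µM final for 1 h. Values are average log2 ratios of fragment over vehicle by unpaired t-test, based on global-median-normalised Spectronaut label-free quantities from proteins with ≥2 unique peptides.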

USP46 = USP46 (UniProt P62068)
Chain of USP46 (P62068 whole entry): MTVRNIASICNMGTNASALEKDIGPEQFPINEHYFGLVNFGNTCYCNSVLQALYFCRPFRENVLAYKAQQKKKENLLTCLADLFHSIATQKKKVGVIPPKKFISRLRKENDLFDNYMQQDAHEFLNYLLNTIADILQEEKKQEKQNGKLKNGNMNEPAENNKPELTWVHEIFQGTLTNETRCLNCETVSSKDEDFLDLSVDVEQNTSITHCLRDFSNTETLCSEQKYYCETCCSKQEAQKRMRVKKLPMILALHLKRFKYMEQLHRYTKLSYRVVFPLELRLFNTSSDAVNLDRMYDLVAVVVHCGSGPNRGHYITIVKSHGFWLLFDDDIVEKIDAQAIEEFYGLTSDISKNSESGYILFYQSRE
Summary of the method: as §1

USP47 = target: T2, USP47 (UniProt Q96K76)
T2 sequence (whole entry): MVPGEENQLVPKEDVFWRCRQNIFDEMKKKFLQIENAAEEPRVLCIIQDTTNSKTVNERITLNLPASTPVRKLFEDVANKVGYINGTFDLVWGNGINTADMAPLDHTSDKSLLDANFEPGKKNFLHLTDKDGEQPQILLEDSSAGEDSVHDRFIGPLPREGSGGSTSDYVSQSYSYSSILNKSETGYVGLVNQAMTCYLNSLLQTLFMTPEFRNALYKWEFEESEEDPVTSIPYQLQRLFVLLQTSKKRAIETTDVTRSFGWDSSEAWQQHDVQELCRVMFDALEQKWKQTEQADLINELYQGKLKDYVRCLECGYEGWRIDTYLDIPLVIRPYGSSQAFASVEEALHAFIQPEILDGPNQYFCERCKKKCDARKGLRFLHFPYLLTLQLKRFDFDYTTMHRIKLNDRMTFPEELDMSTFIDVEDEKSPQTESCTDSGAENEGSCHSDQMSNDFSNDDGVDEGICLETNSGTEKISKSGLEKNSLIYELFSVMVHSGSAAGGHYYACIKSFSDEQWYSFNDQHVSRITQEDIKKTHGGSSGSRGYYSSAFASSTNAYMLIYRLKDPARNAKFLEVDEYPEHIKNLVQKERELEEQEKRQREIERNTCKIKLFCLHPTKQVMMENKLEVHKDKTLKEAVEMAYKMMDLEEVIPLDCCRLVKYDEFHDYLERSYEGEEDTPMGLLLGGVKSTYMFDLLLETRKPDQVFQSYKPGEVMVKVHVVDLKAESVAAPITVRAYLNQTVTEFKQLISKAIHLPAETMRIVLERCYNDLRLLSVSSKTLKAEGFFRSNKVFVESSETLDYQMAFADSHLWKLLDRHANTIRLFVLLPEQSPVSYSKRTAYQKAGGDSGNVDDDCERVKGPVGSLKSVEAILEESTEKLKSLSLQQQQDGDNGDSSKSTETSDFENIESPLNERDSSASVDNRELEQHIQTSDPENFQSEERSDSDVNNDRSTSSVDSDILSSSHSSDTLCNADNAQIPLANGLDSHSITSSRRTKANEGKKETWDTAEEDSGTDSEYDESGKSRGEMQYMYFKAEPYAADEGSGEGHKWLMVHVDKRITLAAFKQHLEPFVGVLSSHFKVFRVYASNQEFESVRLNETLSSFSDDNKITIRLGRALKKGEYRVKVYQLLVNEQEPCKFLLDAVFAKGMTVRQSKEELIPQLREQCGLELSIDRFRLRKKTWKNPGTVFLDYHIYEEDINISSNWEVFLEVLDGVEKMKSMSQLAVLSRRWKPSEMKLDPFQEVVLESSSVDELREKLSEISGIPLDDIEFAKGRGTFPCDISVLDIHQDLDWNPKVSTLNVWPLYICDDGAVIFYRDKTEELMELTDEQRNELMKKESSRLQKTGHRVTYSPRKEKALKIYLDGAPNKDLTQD
Summary of the method: as §1

USP48 = target: T3, USP48 (UniProt Q86UV5)
T3 sequence (whole entry): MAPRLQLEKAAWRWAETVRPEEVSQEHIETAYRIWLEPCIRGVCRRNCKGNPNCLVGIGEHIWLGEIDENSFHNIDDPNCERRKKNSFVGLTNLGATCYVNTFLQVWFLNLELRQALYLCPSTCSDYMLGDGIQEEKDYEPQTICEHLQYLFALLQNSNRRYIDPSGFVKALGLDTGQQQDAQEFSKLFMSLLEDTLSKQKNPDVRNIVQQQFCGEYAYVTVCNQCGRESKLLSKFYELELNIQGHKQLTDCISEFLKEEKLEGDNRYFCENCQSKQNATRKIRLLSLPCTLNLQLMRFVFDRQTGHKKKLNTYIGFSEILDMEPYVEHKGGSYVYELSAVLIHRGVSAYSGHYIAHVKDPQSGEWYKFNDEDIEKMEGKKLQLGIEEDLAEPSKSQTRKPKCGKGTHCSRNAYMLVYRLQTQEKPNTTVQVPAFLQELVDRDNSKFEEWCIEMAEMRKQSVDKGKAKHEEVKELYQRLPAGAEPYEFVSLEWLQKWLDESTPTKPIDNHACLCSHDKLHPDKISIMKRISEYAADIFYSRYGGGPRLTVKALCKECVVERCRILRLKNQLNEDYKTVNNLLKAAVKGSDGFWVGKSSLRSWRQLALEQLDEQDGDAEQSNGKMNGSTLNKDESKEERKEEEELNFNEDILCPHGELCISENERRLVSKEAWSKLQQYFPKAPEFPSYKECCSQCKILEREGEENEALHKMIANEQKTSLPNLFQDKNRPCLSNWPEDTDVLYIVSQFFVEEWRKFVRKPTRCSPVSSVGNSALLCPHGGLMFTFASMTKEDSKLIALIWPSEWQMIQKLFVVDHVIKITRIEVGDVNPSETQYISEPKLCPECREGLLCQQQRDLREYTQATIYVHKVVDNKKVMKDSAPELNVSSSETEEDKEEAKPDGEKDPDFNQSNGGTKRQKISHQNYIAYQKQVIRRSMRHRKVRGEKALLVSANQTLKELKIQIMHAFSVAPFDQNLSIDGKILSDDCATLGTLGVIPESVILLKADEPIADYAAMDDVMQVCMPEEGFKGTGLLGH
Summary of the method: as §1

USP5 = target: T4, USP5 (UniProt P45974)
T4 sequence (whole entry): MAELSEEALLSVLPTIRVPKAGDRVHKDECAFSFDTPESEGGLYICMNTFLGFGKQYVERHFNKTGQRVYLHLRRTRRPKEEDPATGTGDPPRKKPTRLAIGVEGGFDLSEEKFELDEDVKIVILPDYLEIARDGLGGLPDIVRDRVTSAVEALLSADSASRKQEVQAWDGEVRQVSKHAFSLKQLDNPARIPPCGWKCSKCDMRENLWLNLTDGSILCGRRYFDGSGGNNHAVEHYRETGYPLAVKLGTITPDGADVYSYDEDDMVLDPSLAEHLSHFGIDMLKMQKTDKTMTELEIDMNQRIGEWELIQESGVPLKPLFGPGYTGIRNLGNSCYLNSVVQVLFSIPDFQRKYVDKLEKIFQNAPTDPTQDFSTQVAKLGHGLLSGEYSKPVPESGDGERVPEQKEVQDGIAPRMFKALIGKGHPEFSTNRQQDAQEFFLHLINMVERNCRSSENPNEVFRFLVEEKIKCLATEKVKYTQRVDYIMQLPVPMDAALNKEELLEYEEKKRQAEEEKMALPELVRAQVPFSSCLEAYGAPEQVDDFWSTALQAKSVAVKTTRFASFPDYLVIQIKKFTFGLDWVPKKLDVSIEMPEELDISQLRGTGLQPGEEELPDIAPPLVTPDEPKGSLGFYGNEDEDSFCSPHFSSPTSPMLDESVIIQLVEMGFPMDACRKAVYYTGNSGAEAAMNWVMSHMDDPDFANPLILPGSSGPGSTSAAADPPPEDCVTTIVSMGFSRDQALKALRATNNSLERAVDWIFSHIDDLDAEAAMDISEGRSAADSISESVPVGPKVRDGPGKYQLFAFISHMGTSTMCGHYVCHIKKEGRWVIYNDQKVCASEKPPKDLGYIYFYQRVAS
Summary of the method: as §1

USP54 = USP54 (UniProt Q70EL1)
Chain of USP54 (Q70EL1 whole entry): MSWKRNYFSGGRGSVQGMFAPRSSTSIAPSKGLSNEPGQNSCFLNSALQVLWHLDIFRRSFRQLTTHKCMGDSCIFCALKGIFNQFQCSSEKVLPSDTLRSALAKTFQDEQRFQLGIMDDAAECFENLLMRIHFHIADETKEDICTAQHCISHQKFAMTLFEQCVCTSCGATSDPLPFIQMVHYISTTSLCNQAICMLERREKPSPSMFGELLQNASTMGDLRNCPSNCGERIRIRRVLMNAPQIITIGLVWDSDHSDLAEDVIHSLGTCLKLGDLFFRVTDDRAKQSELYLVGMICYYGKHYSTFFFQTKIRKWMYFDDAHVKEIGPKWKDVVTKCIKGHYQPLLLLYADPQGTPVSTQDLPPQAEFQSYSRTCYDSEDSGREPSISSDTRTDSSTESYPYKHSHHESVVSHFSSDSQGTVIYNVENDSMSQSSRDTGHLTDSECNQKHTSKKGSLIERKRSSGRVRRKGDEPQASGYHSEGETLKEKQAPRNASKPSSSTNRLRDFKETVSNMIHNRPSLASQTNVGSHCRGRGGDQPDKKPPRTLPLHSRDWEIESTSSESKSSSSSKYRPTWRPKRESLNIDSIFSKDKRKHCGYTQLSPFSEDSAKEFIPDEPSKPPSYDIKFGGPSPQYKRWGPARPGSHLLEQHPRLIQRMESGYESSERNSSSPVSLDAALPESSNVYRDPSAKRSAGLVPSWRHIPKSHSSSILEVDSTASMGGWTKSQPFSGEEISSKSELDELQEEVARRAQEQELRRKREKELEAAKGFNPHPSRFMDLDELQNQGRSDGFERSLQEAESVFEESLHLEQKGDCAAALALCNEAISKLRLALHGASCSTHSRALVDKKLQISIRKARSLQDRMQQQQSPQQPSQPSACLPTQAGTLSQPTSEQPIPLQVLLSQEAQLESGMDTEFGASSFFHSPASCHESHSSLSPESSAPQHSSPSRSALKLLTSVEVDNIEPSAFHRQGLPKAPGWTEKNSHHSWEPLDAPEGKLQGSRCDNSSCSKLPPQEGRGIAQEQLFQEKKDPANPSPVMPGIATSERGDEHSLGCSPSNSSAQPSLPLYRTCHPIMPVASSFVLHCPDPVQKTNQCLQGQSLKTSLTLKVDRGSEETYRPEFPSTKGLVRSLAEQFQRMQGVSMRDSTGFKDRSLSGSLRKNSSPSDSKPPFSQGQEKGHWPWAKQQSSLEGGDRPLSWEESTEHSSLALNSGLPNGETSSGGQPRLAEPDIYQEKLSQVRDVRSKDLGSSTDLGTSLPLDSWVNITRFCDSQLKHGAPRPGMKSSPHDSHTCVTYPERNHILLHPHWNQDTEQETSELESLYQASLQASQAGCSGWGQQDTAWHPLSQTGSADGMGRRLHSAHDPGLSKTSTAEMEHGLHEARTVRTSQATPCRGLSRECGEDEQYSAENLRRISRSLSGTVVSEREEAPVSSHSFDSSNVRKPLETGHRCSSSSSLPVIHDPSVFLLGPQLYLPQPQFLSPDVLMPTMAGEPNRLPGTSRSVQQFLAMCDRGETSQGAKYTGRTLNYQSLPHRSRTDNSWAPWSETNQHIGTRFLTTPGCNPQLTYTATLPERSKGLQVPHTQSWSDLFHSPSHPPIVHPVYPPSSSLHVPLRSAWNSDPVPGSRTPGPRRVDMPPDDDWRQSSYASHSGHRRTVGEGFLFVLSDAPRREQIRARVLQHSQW
Summary of the method: as §1

USP7 = USP7 (UniProt Q93009)
Chain of USP7 (Q93009 whole entry, looked up): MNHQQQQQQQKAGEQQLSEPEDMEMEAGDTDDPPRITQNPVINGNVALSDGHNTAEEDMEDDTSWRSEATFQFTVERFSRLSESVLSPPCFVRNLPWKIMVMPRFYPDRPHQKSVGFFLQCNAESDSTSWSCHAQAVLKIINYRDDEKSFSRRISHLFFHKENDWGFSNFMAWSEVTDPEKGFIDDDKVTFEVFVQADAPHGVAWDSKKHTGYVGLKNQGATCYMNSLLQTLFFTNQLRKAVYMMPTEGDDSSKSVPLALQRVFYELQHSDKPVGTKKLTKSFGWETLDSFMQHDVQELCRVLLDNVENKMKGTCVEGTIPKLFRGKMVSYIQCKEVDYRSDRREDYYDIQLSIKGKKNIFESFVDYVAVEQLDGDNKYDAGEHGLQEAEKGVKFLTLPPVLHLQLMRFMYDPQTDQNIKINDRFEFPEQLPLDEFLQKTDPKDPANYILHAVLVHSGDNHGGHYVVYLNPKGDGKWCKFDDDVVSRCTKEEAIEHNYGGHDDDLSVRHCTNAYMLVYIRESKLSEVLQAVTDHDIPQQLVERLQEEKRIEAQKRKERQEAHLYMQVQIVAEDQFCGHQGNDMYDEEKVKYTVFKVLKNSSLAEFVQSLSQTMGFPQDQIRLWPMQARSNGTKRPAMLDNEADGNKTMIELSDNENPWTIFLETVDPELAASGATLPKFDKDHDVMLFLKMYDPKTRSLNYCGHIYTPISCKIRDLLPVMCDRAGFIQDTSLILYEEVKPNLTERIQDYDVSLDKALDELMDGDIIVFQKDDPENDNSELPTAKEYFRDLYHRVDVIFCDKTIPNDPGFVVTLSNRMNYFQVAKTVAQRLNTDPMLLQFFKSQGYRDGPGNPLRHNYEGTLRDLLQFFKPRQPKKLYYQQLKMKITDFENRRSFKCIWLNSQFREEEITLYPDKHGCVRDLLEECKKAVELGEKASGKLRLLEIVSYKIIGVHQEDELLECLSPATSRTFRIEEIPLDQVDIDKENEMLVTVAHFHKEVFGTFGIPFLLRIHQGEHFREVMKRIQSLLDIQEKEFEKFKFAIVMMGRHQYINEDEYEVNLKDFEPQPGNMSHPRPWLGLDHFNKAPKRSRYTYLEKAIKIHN
Summary of the method: as §1

USP8 = target: T5, USP8 (UniProt P40818)
T5 sequence (whole entry): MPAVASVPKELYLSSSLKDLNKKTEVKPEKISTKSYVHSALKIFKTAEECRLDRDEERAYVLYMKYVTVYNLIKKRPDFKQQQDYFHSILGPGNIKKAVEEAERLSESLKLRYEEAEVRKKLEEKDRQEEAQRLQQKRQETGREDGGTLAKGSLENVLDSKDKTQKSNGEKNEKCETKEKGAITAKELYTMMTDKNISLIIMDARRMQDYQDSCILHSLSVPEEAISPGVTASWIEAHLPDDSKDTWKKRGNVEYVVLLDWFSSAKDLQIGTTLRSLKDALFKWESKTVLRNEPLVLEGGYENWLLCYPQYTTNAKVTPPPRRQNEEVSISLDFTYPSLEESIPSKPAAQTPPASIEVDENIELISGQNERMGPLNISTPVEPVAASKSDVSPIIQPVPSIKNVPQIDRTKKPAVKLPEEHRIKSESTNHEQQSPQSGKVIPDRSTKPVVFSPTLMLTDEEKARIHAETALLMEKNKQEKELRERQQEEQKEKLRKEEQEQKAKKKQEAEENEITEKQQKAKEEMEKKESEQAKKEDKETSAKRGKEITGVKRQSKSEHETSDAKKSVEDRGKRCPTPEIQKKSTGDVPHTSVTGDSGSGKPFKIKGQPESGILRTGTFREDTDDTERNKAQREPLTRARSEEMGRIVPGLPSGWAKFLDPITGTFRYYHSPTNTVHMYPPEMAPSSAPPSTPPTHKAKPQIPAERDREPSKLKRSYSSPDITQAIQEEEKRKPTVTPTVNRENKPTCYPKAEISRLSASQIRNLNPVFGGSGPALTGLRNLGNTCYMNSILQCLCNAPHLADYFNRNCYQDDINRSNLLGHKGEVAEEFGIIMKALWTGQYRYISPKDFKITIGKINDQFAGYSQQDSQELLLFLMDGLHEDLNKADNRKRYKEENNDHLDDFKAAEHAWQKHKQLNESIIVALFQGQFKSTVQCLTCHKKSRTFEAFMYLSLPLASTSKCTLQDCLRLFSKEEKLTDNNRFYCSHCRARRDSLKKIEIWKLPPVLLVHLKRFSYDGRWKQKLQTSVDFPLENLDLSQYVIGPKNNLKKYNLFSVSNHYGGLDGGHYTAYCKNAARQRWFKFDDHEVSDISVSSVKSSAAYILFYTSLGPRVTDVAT
Summary of the method: as §1

Measured: log2 ratio of Biotin-Ahx-Ub-VS probe labelling

CC(NC(=O)CCl)c1cnn(C2CC2)c1 (stereo not drawn)
inactive: USP42 0.309 | USP46 -0.113 | USP47 -0.514 | USP48 0.0173 | USP5 -0.392 | USP54 0.76 | USP7 -0.323 | USP8 -0.373
